Results published in ChEMBL document CHEMBL1961873, “Compounds: GSK PKIS; Assays: Nanosyn kinase panel” (2012).

What was measured:
[1] = target: T1, Tyrosine-protein kinase receptor TYRO3 (Homo sapiens) (UniProt Q06418); conditions: at 1 µM
T1 sequence (whole entry): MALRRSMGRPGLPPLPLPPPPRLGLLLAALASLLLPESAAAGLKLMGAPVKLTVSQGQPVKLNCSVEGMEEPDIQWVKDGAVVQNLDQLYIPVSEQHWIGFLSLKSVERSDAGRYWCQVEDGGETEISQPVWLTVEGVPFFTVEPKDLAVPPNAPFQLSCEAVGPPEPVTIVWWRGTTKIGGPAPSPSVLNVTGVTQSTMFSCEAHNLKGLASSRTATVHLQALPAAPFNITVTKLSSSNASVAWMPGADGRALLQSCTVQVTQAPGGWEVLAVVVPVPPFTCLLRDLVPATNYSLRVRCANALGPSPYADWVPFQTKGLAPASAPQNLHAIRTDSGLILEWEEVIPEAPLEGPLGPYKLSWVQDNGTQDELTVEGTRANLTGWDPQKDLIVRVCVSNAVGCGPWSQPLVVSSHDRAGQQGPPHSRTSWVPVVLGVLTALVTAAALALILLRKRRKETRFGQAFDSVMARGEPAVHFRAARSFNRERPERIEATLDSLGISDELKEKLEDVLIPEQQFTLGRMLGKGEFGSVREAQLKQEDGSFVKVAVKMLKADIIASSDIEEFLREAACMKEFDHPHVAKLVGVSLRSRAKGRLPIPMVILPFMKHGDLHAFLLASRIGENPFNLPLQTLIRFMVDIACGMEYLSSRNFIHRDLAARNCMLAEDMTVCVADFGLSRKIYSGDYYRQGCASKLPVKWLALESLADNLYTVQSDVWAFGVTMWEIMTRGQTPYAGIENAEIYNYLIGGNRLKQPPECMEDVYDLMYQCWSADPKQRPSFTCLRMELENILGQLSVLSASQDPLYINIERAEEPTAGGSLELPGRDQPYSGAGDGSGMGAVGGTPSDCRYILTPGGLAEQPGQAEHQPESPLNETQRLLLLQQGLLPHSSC

[2] = target: Tyrosine-protein kinase Yes (Homo sapiens) (UniProt P07947); conditions: at 0.1 µM
Tyrosine-protein kinase Yes (Homo sapiens), sequence (P07947 2-543 limits assumed): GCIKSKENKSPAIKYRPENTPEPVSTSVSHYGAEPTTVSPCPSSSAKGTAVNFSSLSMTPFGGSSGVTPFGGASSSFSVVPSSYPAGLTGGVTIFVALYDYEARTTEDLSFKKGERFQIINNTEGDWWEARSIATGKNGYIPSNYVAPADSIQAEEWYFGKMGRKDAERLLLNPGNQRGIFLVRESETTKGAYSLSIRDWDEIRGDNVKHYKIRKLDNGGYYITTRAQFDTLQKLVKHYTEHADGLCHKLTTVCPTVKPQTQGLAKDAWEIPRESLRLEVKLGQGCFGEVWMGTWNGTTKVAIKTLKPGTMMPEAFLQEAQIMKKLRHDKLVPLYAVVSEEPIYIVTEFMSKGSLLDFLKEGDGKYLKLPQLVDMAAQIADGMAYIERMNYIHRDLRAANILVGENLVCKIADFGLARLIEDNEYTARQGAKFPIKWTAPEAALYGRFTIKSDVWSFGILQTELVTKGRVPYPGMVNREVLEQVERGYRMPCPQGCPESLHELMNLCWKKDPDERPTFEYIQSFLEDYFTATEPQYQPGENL

[3] = target: Tyrosine-protein kinase Yes (Homo sapiens) (UniProt P07947); conditions: at 1 µM
[4] = target: T2, Tyrosine-protein kinase ZAP-70 (Homo sapiens) (UniProt P43403); conditions: at 0.1 µM
T2 sequence (whole entry): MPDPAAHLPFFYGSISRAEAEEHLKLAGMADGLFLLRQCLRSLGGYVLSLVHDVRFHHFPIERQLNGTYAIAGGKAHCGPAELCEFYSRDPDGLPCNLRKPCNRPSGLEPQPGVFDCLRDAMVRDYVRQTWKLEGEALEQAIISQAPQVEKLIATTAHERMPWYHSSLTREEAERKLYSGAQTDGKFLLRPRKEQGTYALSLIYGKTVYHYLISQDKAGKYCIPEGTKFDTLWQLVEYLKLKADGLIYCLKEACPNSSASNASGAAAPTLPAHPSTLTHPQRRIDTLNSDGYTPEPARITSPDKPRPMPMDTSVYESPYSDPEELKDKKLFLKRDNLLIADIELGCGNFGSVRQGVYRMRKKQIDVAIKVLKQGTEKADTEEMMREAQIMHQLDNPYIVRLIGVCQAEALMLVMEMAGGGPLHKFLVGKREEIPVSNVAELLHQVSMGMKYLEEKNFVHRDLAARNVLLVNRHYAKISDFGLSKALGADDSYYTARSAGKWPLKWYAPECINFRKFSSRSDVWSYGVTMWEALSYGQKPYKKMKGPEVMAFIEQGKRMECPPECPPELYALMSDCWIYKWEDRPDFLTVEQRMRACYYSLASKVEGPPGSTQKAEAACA

[5] = target: Serine/threonine-protein kinase B-raf (Homo sapiens) (UniProt P15056); conditions: at 0.1 µM
Serine/threonine-protein kinase B-raf (Homo sapiens), sequence (P15056 whole entry): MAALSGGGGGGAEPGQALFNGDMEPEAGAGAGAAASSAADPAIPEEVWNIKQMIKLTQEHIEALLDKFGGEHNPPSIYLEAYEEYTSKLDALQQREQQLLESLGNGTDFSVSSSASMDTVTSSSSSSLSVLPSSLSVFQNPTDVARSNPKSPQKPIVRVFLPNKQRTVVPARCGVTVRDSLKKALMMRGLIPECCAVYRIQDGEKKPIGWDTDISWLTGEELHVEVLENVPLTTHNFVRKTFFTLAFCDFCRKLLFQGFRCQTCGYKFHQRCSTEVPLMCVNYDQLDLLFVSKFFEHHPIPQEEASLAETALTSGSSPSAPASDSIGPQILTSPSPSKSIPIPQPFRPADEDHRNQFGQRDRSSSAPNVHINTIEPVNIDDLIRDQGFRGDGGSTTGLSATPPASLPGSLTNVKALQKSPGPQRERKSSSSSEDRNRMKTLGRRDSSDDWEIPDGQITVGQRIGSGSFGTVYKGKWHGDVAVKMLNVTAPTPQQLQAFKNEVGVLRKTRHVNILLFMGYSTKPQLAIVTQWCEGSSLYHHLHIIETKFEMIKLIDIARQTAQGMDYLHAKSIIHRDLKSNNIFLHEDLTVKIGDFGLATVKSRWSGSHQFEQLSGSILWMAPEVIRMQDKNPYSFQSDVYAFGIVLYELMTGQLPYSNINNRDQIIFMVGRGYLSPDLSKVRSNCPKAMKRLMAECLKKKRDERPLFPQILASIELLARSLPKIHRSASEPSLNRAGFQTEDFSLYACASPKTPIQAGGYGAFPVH

[6] = target: Serine/threonine-protein kinase B-raf (Homo sapiens) (UniProt P15056); conditions: at 1 µM
[7] = system: Serine/threonine-protein kinase B-raf (Homo sapiens), P15056 [V600E]; conditions: at 0.1 µM
Serine/threonine-protein kinase B-raf (Homo sapiens), P15056 [V600E], sequence (P15056 whole entry V600E): as the sequence (P15056 whole entry) above, with V600E counted along it

[8] = system: Serine/threonine-protein kinase B-raf (Homo sapiens), P15056 [V600E]; conditions: at 1 µM
[9] = target: RAF proto-oncogene serine/threonine-protein kinase (Homo sapiens) (UniProt P04049); conditions: at 0.1 µM
RAF proto-oncogene serine/threonine-protein kinase (Homo sapiens), sequence (P04049 whole entry): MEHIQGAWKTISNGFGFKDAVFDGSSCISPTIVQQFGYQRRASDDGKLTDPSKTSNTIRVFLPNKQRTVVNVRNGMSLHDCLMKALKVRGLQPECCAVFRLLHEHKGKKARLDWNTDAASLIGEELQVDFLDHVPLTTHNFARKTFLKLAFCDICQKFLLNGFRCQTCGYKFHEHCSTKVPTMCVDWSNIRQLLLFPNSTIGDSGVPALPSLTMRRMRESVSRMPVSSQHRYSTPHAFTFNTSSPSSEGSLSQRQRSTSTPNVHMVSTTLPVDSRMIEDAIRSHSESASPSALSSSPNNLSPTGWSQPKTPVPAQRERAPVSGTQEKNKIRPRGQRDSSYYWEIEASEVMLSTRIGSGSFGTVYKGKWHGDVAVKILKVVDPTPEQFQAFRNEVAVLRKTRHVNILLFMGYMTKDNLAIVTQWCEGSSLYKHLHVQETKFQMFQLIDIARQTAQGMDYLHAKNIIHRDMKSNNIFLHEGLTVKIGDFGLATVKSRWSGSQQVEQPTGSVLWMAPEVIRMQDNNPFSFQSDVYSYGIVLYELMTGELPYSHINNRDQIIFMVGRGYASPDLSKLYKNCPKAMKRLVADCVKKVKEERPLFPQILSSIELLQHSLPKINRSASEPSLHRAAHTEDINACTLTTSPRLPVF

[10] = target: RAF proto-oncogene serine/threonine-protein kinase (Homo sapiens) (UniProt P04049); conditions: at 1 µM
[11] = target: T3, Interleukin-1 receptor-associated kinase 4 (Homo sapiens) (UniProt Q9NWZ3); conditions: at 0.1 µM
T3 sequence (whole entry): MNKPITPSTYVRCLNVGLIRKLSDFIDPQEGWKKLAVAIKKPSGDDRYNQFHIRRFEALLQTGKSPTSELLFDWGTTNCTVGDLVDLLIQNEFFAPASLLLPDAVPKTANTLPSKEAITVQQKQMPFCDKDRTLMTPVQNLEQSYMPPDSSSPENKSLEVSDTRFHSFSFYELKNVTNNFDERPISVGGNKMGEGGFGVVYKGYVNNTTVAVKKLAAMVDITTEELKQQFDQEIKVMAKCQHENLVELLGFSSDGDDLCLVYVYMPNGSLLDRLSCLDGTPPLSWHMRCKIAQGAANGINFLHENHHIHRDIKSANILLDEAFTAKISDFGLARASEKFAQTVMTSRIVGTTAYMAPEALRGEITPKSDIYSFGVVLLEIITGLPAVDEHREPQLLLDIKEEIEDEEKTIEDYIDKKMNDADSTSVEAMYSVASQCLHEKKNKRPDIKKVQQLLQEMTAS

[12] = target: T3, Interleukin-1 receptor-associated kinase 4 (Homo sapiens); conditions: at 1 µM
[13] = target: Leucine-rich repeat serine/threonine-protein kinase 2 (Homo sapiens) (UniProt Q5S007); conditions: at 0.1 µM
Leucine-rich repeat serine/threonine-protein kinase 2 (Homo sapiens), sequence (Q5S007 whole entry): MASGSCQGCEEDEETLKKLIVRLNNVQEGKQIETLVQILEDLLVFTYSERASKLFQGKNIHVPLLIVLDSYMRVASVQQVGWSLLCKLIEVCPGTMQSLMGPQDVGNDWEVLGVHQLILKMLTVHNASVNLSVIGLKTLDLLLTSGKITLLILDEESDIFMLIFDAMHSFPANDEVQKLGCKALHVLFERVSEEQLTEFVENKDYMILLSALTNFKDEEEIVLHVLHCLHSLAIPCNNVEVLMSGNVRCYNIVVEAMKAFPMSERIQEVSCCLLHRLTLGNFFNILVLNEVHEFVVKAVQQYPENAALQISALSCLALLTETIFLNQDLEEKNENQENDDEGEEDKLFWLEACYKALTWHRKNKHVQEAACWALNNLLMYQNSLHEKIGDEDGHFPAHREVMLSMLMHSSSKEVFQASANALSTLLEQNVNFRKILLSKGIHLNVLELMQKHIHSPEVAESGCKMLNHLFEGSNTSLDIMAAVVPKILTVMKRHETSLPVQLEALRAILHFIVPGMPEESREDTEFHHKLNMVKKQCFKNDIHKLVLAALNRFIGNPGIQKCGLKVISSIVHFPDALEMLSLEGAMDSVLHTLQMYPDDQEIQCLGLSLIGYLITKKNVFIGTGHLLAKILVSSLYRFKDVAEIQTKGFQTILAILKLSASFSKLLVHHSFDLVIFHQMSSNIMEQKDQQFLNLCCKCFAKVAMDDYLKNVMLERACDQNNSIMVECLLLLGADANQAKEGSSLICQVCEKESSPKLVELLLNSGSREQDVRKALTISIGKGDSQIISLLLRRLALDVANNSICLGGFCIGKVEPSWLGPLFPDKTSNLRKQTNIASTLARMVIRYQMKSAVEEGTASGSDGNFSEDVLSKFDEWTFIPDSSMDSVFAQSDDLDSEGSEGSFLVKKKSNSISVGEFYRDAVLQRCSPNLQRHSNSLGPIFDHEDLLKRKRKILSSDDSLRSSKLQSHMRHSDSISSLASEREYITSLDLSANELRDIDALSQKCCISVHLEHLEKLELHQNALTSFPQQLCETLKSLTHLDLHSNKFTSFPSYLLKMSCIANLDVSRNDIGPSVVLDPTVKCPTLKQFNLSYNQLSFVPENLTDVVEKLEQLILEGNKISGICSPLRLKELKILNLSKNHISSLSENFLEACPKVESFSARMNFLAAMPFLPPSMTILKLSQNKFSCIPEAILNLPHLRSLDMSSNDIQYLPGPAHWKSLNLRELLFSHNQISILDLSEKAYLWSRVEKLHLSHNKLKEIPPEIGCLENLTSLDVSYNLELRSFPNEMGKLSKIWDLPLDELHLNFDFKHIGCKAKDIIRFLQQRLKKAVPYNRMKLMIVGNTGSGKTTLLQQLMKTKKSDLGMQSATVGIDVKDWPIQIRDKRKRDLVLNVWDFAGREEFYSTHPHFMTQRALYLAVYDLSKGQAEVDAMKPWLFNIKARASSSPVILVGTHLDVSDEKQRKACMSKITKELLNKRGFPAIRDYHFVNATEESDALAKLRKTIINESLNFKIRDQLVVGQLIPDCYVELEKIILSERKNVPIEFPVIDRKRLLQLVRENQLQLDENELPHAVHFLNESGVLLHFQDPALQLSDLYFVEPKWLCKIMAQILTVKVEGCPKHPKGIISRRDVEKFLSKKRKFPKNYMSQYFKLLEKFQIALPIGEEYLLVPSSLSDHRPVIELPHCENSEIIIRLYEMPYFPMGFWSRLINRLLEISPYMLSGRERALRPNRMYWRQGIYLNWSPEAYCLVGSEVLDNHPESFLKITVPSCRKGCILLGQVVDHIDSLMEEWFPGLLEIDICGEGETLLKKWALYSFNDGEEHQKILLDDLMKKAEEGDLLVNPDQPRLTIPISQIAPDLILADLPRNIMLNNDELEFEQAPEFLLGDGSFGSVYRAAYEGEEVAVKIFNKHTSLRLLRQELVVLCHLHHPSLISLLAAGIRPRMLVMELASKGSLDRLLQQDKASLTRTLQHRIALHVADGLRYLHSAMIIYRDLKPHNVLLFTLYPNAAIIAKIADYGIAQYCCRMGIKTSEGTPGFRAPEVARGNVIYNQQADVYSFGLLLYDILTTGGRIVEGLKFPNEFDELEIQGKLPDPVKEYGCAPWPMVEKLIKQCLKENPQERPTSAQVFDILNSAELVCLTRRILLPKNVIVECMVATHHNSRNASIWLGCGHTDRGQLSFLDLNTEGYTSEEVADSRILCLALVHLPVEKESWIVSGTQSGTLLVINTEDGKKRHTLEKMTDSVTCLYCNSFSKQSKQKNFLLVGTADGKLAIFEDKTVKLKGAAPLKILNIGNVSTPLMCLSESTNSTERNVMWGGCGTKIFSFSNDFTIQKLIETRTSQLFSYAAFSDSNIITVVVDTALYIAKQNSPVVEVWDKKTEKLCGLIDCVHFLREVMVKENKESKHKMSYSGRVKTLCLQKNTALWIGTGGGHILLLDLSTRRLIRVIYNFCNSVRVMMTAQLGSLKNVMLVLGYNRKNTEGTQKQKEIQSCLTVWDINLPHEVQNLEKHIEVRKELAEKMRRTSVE

[14] = target: Leucine-rich repeat serine/threonine-protein kinase 2 (Homo sapiens) (UniProt Q5S007); conditions: at 1 µM
[15] = system: Leucine-rich repeat serine/threonine-protein kinase 2 (Homo sapiens), Q5S007 [G2019S]; conditions: at 0.1 µM
Leucine-rich repeat serine/threonine-protein kinase 2 (Homo sapiens), Q5S007 [G2019S], sequence (Q5S007 whole entry G2019S): as the sequence (Q5S007 whole entry) above, with G2019S counted along it

[16] = system: Leucine-rich repeat serine/threonine-protein kinase 2 (Homo sapiens), Q5S007 [G2019S]; conditions: at 1 µM
[17] = target: T2, Tyrosine-protein kinase ZAP-70 (Homo sapiens); conditions: at 1 µM

Compound | inhibition [1] [%] | inhibition [2] [%] | inhibition [3] [%] | inhibition [4] [%] | inhibition [5] [%] | inhibition [6] [%] | inhibition [7] [%] | inhibition [8] [%] | inhibition [9] [%] | inhibition [10] [%] | inhibition [11] [%] | inhibition [12] [%] | inhibition [13] [%] | inhibition [14] [%] | inhibition [15] [%] | inhibition [16] [%] | inhibition [17] [%]
COc1cc2c(cc1Nc1nc(N3CCc4ccccc43)c3cc[nH]c3n1)N(C(=O)CN(C)C)CC2 | 1.54 | -0.07 | -1.83 | 1.18 | 1.69 | 2.22 | 1.91 | 1.68 | -4.52 | -4.34 | -0.95 | 0.98 | 17.6 | 19.3 | 18.2 | 57.1 | –
O=C1NC(=O)C(c2cccc(Cl)c2)=C1Nc1ccc(O)c(Cl)c1 | 0.29 | 2.84 | 2.76 | 1.5 | 1.14 | 6 | 0.91 | 7.11 | 0.68 | 3.11 | 2.97 | 0.96 | 4.5 | 18.4 | 4.28 | 30 | 2.74
N#Cc1c(NC(=O)c2cccc3ccccc23)sc2c1CCCC2 | 2.06 | 3.08 | 2.43 | 2.19 | 4.29 | 5.63 | 4.43 | 5.4 | -0.45 | 3.48 | 2.64 | 1.05 | 1.35 | 2.73 | 1.99 | 3.65 | 4.42
COc1cc2ncn(-c3cc(O[C@@H](C)c4ccccc4Cl)c(C(N)=O)s3)c2cc1OC | 6 | 6.69 | 33.2 | – | 5.9 | 5.17 | 4.21 | 4.64 | -0.12 | 4.09 | 1.23 | 2.08 | 10.9 | 50 | 24 | 64 | 2.45
CCn1c(-c2nonc2N)nc2cnc(Oc3cccc(NC(=O)c4ccc(OCCN5CCOCC5)cc4)c3)cc21 | 2.81 | 3.49 | 4.67 | -1.7 | 4.86 | 6.86 | 5.41 | 5.71 | -0.87 | 6.03 | 3.17 | 1.66 | 0.83 | 9.41 | 4.44 | 29.3 | -1.56
CS(=O)(=O)Nc1ccc(N/C=C2\C(=O)Nc3ccccc32)cc1 | 6.06 | -1.31 | 10.4 | -3.14 | -2.74 | -2.55 | -3.06 | -2.04 | -5.04 | -2.68 | -0.49 | -0.15 | 1.31 | 18.1 | 5.01 | 31.3 | -2.93
O=C(Nc1n[nH]c2nc(-c3ccco3)c(Br)cc12)C1CC1 | 4.49 | 4.26 | 13.8 | 1.19 | 5.54 | 5.7 | 6.02 | 5.23 | 1.52 | 2.37 | 5.57 | 1.08 | 2.41 | 2.93 | 2.74 | 6.98 | 3.08
COc1cc(C)c(NC(=O)CN(C)C)cc1Nc1nc(Nc2cccc(F)c2C(N)=O)c2cc[nH]c2n1 | 7.81 | 2.05 | -2.14 | – | 2.75 | 6.44 | 3.06 | 6.56 | -0.92 | -0.14 | -2.25 | 2 | 91.2 | 90.2 | 83.5 | 88.7 | 3.93
CCn1c(-c2nonc2N)nc2c(C#CC(C)(C)O)nc(CN3CCCC3)cc21 | -1.52 | -0.41 | 5.7 | 2.82 | -1.46 | -1.6 | -1.31 | -0.8 | -3.54 | -7.96 | 3.31 | -0.93 | -0.1 | 1.92 | 0.81 | 3.54 | 1.75
NS(=O)(=O)c1ccc(N/N=C2\C(=O)Nc3ccc(C(=O)NCCc4c[nH]cn4)cc32)cc1 | 21.7 | 2.67 | 11.8 | 1.45 | 7 | 16.5 | 6.04 | 15.9 | -2.7 | – | -1.81 | 2.08 | 10.3 | 16.9 | 15.3 | 50 | 5.13
NC(=O)c1cccc(Nc2nccc(Nc3cccc4[nH]ncc34)n2)c1 | 54.4 | 32 | 82.5 | -2.28 | -3.03 | 4.38 | -3.72 | 3.75 | -3.86 | -3.49 | -3.26 | 3.19 | 0.85 | 8.7 | 4.42 | 30.9 | 4.64
Cc1cc(O)cc(C)c1/C=C/c1cncc(-c2nn[nH]n2)c1 | 11.2 | 5.57 | 41.3 | -1.14 | 7.69 | 10.1 | 7.48 | 8.79 | 4.51 | 60.8 | 1.46 | 2.18 | 1.54 | 10.4 | 6.18 | 35.4 | –
Nc1ncnc2occ(-c3ccc(NC(=O)Nc4cc(C(F)(F)F)cc(C(F)(F)F)c4)cc3)c12 | 29.6 | 1.45 | 11.7 | 2.13 | 3.58 | 7.33 | 2.27 | 7.76 | 4.46 | 3.32 | -4.93 | 1.16 | 9.63 | 16.7 | 4.56 | 26.1 | –
CCc1cccc(NC(=O)Nc2ccc(Oc3ccc4nc(NC(=O)OC)[nH]c4c3)cc2)c1 | 21.4 | 0.83 | -1.93 | 0.4 | 9.12 | 12.2 | 9.23 | 13.8 | -5.43 | 4.58 | 0.53 | 1.04 | 9.23 | 8.78 | 5.51 | 8.2 | -1.32
c1cnn2ncc(-c3ccnc(Nc4ccc5c(c4)OCCO5)n3)c2c1 | 25 | 6.25 | 18.3 | 0.79 | 9.37 | 33.3 | 8.24 | 31 | -0.29 | – | -2.01 | 7.85 | 12.2 | 19.8 | 16.6 | 61.4 | 9.39
